Screens from PubChem BioAssay.
An excerpt weighted towards active compounds, which were near 6.1% of everything screened.
ATXN viability = Viability Counterscreen for Primary qHTS for Inhibitors of ATXN expression | Potency, µM (titrated, usually from 56.7 µM), usual class: cytotoxic | S2 cells (HEK-293 line with an ATXN2-luciferase reporter) viability, CellTiter-Fluor protease fluorescence, 24 h | actives 0.49% (n = 400,000) | AID 651635, 2014; further: nearly all actives have a fitted effect of over 40% in size
TGFb SMAD3 inh = qHTS for Inhibitors of TGF-b | HepG2 CAGA-GFP TGF-b/SMAD3 reporter, GFP fluorescence, 18 h; TGF-beta stimulated, 500 pg/mL final | Potency, µM (titrated, usually from 46.1 µM), without a hit: top-dose activity, negative = inhibition, usual class: inhibitors | actives 1.2% (n = 410,000) | AID 588855, 2011; further: on the % scale 0 is the no-effect control and ±100 the full control effect; nearly all actives have a fitted effect of over 65% in size
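Inhibition of TGF-beta-driven CAGA-GFP reporter expression in HEPG2 cells is measured by cellular GFP fluorescence after 18 h stimulation with 500 pg/mL recombinant TGF-beta in 1% FBS medium at 37 degrees C.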
HepG2 viability = qHTS for Inhibitors of TGF-b: Cytotox Counterscreen; HepG2 CAGA-GFP viability, ATP luminescence, 18 h; Potency, µM (top dose mostly 46.1 µM), for the others: at the top dose activity change, negative = cytotoxicity, usual class: cytotoxic; actives 0.76% (n = 410,000)
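CellTiter-Glo luminescence gave cytotoxicity after 18 hours at 37 degrees C. The cells were HepG2 CAGA-GFP in 1% FBS DMEM, stimulated with 500 pg/mL TGF-beta after compound addition. %Activity was normalised to no-cell wells (complete cell-killing) and DMSO (no toxicity), and curves were fitted and classified.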
ATXN2 expr inh = Primary qHTS for Inhibitors of ATXN expression; HEK-293 ATXN2-luciferase reporter, luminescence, 24 h; actives 0.72% (n = 360,000); Potency, µM (titrated, usually from 57 µM), for inactives: at the highest dose activity change, negative = inhibition, actives largely listed as inhibitors; further: on the % scale 0 is the no-effect control and ±100 the full control effect; nearly all actives have a fitted effect of over 55% in size
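qHTS (up to 57 uM final) was run with 24 h compound exposure of reporter cells at 37 °C. Each well was multiplexed: SteadyGlo luminescence measured ATXN2-luciferase expression after a fluorogenic Gly-Phe-AFC viability readout (25 uM final).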
RORgamma inh = qHTS for inhibitors of ROR gamma transcriptional activity. Nuclear receptor ROR-gamma (Mus musculus), P51450. Drosophila S2 Gal4-RORgamma UAS-luciferase reporter, 20 h. Potency, µM (highest dose often 53.6 µM), for the others: top-dose activity change, negative = inhibition, usual class: inhibitors. actives 5.4% (n = 310,000). AID 2551, 2010; further: on the % scale 0 is the no-effect control and ±100 the full control effect; nearly all actives have a fitted effect of over 60% in size
Target sequence (P51450 whole entry, looked up, the tested form may be a part): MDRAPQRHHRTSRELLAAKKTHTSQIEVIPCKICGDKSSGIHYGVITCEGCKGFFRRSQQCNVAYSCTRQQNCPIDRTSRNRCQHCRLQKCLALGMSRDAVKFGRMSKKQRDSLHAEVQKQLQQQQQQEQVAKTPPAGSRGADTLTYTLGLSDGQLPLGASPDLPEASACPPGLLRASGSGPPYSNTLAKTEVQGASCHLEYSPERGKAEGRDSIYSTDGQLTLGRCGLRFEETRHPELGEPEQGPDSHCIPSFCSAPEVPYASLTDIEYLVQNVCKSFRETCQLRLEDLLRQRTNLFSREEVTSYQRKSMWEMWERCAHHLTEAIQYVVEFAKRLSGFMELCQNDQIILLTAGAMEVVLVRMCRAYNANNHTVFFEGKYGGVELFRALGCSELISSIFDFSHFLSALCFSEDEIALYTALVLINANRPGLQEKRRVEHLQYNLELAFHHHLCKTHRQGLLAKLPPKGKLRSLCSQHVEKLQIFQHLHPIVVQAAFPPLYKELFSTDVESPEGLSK
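Schneider cells (Drosophila), stable Gal4 DBD–ROR gamma + UAS-luc; 1 hr cmpd preincubation; Cu2+ induction 700 uM final; 20 hr ambient; luminescence.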
VP16 counter = VP16 counterscreen qHTS for inhibitors of ROR gamma transcriptional activity; Drosophila S2 Gal4-VP16 UAS-luciferase, luminescence, 20 h; Potency, µM (series often up to 53.6 µM), without a hit: at the top dose activity, negative = inhibition, usual class: inhibitors; actives 3.5% (n = 310,000); AID 2546, 2010;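 further: Gal4-VP16 expression switched on by copper sulfate through the metallothionein promoter; on the % scale 0 is the no-effect control and ±100 the full control effect; nearly all actives have a fitted effect of over 50% in size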
* = called active by the depositor; [ ] = dose if it differs, or a comment. The call rests on the fitted dose curve; in most records, active means well fitted curve in the direction sought with a large enough effect; inconclusive means small, poorly fitted or top-dose-only effect, or another doubt; inactive means no such curve, though single readings can be large; an effect the other way counts as inactive or inconclusive. Potency means the concentration at half of the fitted maximal effect.

Cc1cc(C)cc(OCC(=O)NNC(=O)c2ccccn2)c1 was read as ATXN viability inconclusive, TGFb SMAD3 inh inconclusive and HepG2 viability -10.3%.
`CC(=O)Oc1ccc(N2C(=O)C3C(C2=O)C(C(=O)c2ccc(Cl)cc2)N2CCCC32)cc1` (configuration not stated) gave ATXN viability inactive, TGFb SMAD3 inh inconclusive, HepG2 viability -28.5%, ATXN2 expr inh inconclusive, RORgamma inh -7.8% and VP16 counter 14.1µM*.
For O=C(NC(=S)Nc1ccc(CN2CCOCC2)cc1)c1ccco1 the results were ATXN viability inactive, TGFb SMAD3 inh 0.0%, HepG2 viability -34.0%, ATXN2 expr inh 17.6%, RORgamma inh 0.2% and VP16 counter -11.8%.
`COc1ccc(C(=O)N2CCN(c3ncnc4c(-c5ccccc5)nsc34)CC2)cc1` gave ATXN viability inactive, TGFb SMAD3 inh 8.9%, HepG2 viability 2.6%, ATXN2 expr inh -4.2%, RORgamma inh -3.7% and VP16 counter 1.9%.
Oc1c(C=Nc2cccc3cccnc23)sc2ccccc12 was read as RORgamma inh 1.78µM* and VP16 counter 1.41µM*.
`CCc1ccc(C2=CC(c3cc(Br)ccc3F)n3ncnc3N2)cc1` (configuration not stated) gave TGFb SMAD3 inh -2.0%, HepG2 viability -27.1%, ATXN2 expr inh 5.3%, RORgamma inh inconclusive and VP16 counter 14.1µM*.
Screening CC1=CC(=O)N(c2ccn(C)n2)C1=O returned ATXN viability inactive, TGFb SMAD3 inh -7.7%, HepG2 viability -43.2%, ATXN2 expr inh 4.5%, RORgamma inh 14.1µM* and VP16 counter 12.6µM*.
COc1ccc(C)cc1NC(=O)C(Sc1nnnn1C)c1ccccc1 (configuration not stated) was read as ATXN viability inconclusive, TGFb SMAD3 inh 10.9%, HepG2 viability 8.0%, ATXN2 expr inh -7.9%, RORgamma inh 0.1% and VP16 counter -23.3%.
Screening COc1ccc(-c2csc(N3CCN(c4cc(C)nc5ccccc45)CC3)n2)cc1OC returned ATXN viability 10µM*, TGFb SMAD3 inh inconclusive, HepG2 viability 11.2µM*, ATXN2 expr inh inconclusive, RORgamma inh -40.7% and VP16 counter -4.6%[10 µM].
Screening O=C(CCn1cccc1)N1CCc2ccccc21 returned ATXN viability inactive, TGFb SMAD3 inh -3.2%, HepG2 viability -37.7%, ATXN2 expr inh 18.4%, RORgamma inh 15.0% and VP16 counter 29.0%.
Screening CN1CCN(CC(O)Cn2c3ccccc3c3ccccc32)CC1 (configuration not stated) returned ATXN viability inactive, TGFb SMAD3 inh 6.7%, HepG2 viability -1.1%, RORgamma inh 0.7% and VP16 counter 2.0%.
`CS(=O)(=O)N(Cc1ccccc1)c1ccc(C(=O)Nc2ccc(Cl)cc2)cc1` gave ATXN viability 31.6µM*, TGFb SMAD3 inh inconclusive, HepG2 viability -102.9% and ATXN2 expr inh inconclusive.
Screening COc1cc(SC)ccc1C(=O)Nc1ccc(C)cc1C returned ATXN viability inconclusive, TGFb SMAD3 inh -2.1%, HepG2 viability 22.3%, ATXN2 expr inh 56.1%, RORgamma inh 35.0% and VP16 counter 2.9%.
Screening COCC1=C2c3ccccc3[C@H](C[N+](=O)[O-])C(C(=O)OC)(C(=O)OC)CC2C2C(=O)N(c3ccccc3)C(=O)C2C1 (some centres not stated) returned RORgamma inh -11.2% and VP16 counter 4.2%.
For O=C(Nc1nnc(C2=COCCO2)o1)c1ccc(S(=O)(=O)N2CCOCC2)cc1 the results were ATXN viability inactive, TGFb SMAD3 inh -1.3%, HepG2 viability 1.9%, ATXN2 expr inh 1.3%, RORgamma inh 11.2µM* and VP16 counter -2.1%.
Screening Cn1cccc1/C=N/NC(=O)c1cccnc1 returned ATXN viability inactive, TGFb SMAD3 inh -2.5%, HepG2 viability 2.8%, ATXN2 expr inh 5.4%, RORgamma inh -40.2% and VP16 counter 1.4%.
`COCCCNC(=S)N/N=C/c1ccccc1O` gave ATXN viability inconclusive, TGFb SMAD3 inh 1.78µM*, HepG2 viability -57.5%, RORgamma inh 0.562µM* and VP16 counter 3.55µM*.
For CCNc1nc(NCC)n2c(SC(C(=O)Nc3cc(Cl)cc(Cl)c3)c3ccccc3)nnc2n1 (configuration not stated) the results were TGFb SMAD3 inh -3.2%, HepG2 viability -9.6%, ATXN2 expr inh 25.1µM*, RORgamma inh inconclusive and VP16 counter inconclusive.
For COC(=O)c1ccccc1NC(=O)C1(c2cccs2)CCOCC1 the results were ATXN viability inactive, TGFb SMAD3 inh 16.6%, HepG2 viability 4.2% and ATXN2 expr inh -1.3%.
For O=C(/C=C/c1c(F)cccc1Cl)Nc1nc2ccccc2[nH]1 the results were ATXN viability inactive, TGFb SMAD3 inh -10.5%, HepG2 viability 1.6%, ATXN2 expr inh 24.9%, RORgamma inh 4.47µM* and VP16 counter inconclusive.
CC1=NN(C(N)=S)C(=O)C1N=Nc1ccc(Cl)cc1 (configuration not stated) was read as ATXN viability inactive, TGFb SMAD3 inh 1.3%, HepG2 viability -24.8%, ATXN2 expr inh 63.1%, RORgamma inh 0.398µM* and VP16 counter 1.12µM*.
Cc1cccc2sc(N(CCCN(C)C)C(=O)CN3C(=O)c4ccccc4C3=O)nc12 was read as ATXN viability inactive, TGFb SMAD3 inh -16.9%, HepG2 viability -39.5%, RORgamma inh -19.2% and VP16 counter 0.9%.
COc1ccc(Cl)cc1NC(=O)NNC(=O)c1ccccn1 was read as ATXN viability inactive, TGFb SMAD3 inh -2.1%, HepG2 viability -9.4%, ATXN2 expr inh -23.0%, RORgamma inh 4.47µM* and VP16 counter 7.08µM*.
For CC(C)NC1=C(Cl)C(=O)c2ccccc2C1=O the results were ATXN viability inconclusive, TGFb SMAD3 inh 10µM*, HepG2 viability 8.91µM*, ATXN2 expr inh -15.8%, RORgamma inh inconclusive and VP16 counter inconclusive.
For Cc1ccc(C(=O)NNC(=O)CNc2cccc(Cl)c2)cc1 the results were ATXN viability inactive, TGFb SMAD3 inh 0.0%, HepG2 viability 0.4%, ATXN2 expr inh 1.9%, RORgamma inh 7.2% and VP16 counter 4.5%.
For CC(C)CC(NC(=O)C1CCCCC1)C(=O)Nc1cccc(C(F)(F)F)c1 (configuration not stated) the results were ATXN viability inactive, TGFb SMAD3 inh 10.4%, HepG2 viability 1.2% and ATXN2 expr inh 2.2%.
`Cc1ccc(/C=C/C(=O)c2nc3ccccc3[nH]2)cc1` gave ATXN viability inactive, TGFb SMAD3 inh inconclusive, HepG2 viability -68.2%, ATXN2 expr inh 6.9%, RORgamma inh 6.31µM* and VP16 counter inconclusive.
